The full ranking holds about 24,000 sequences; the median of “enrichment r” is about 0.99, and the highest 2% start at about 3.7. For the sample, the highest values were picked, then their nearest neighbours and some sequences at random.

The chains are these.
T1: UNK ZnF1-3 (human, UniProt Q9C0B0 31-174)
T1 sequence: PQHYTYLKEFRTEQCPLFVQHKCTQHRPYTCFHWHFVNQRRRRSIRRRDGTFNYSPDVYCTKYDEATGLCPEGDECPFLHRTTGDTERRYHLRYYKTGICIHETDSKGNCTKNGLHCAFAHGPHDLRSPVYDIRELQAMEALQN

B1: chr11:10830335:10830336:-_ENSG00000110321_ENST00000339995|hu_hu|FALSE|FALSE (ssRNA)
RNA: GGGAGUUCUACAGUCCGACGAUCGCAGCUGCCUCCUCAGGAUCCGGUCGUCGGGGAUAGGGAAGGGAGGGGAAAGGGGAACGGAAAACAAAAAAAAGGGGGAGGGAAGGGGGAGGAAGGAGUCGGGGACGGCCUCAAACUCAGCAACAGAGGAUUGAGCAUCA
B2: chr2:168009416:168009417:-_ENSMUSG00000051149_ENSMUST00000088001|perfect_dup|FALSE|FALSE (ssRNA)
RNA: GGGAGUUCUACAGUCCGACGAUCCAUAUGGUUGAGCAGAGUAUCUGUGGGUAAAUAGCGAUUACAGUAGAGGCAUUUGCUAGUAAAAUUGUGUAUUUUCAUAAUGUAGUUGGCUACUGCUGGGACUUUCUCAGCUUUAUGUUCCAACAGAGGAUUGAGCAUCA
B3: chr1:84034342:84034343:-_ENSMUSG00000045658_ENSMUST00000168574|mus_mus|FALSE|FALSE (ssRNA)
RNA: GGGAGUUCUACAGUCCGACGAUCGCCUGAGAAUGGUGAAAAUAGGCGUGGAGAUCUCCCAGCAGGAAGUGUUGGAAUAGGAGAGGAAAAAAAAAGUGAGAGGAGAGUCUGGAACCUUCCUCCCCAUCUGUACUCUCCUCAAGACAACAGAGGAUUGAGCAUCA
B4: 133834401_133834521_965_CDS_ENSMUSG00000050890_ENSMUST00000105876|mouse|control|control (ssRNA)
RNA: GGGAGUUCUACAGUCCGACGAUCUUUCAUUCGCCCAUUCAUAGACUUUUUCUUCACAGGGAUGAGAAGUUCCAUUUUGGGGUUUUCCAGAAGUGCCUCCCCAACAGGCACAAUUUCAGUCCCCUGCUUUACGUAACUCCCCAACAACAGAGGAUUGAGCAUCA
B5: chr8:95500983:95500984:-_ENSG00000164944_ENST00000437199|hu_hu|hu_hu_hu_mus_True|78_78 (ssRNA)
RNA: GGGAGUUCUACAGUCCGACGAUCAGAACACAUCUAUCGAGUAAAGGACCGUACAUGGACGACCUCUCCACUGCCUCCACUAACAAACUUUCCUCUCGAGCCUCCACUGCCGCUAUUUGUACUAGCCCAGGACGGUCCCAGGCCCAACAGAGGAUUGAGCAUCA
B6: chr7:141450121:141450122:+_ENSG00000106028_ENST00000265304|hu_mus|hu_hu_hu_mus_True|38_68 (ssRNA)
RNA: GGGAGUUCUACAGUCCGACGAUCUCAUCCGUUCUAUGCCUUUUCUUUUGUCUGGUCACUCAGAAAUAUAAUAUUAUCAGCUAUGAUUGUUGUUGCUUGUCGCCUCACAUUGUUUUUAUCCAUGUACUCGCCAUAGUCCACUUUCAACAGAGGAUUGAGCAUCA
B7: chr8:98731313:98731314:+_ENSG00000147649_ENST00000336273|hu_mus|motif|central (ssRNA)
RNA: GGGAGUUCUACAGUCCGACGAUCACAAGCUUUCUCCUGUUUUGGUCGGGCUUUUGAGGUAUUCACUGGAAGCUCUUCUCGGGUGUCCUUUUCUAGGUCUUCUGUGUCCUGUGUGUGAGAGUUAUCUUCCCCUUGCUUCUUCUUCAACAGAGGAUUGAGCAUCA
B8: 93992280_93998312_1055_3pUTR_ENSMUSG00000055932_ENSMUST00000069718|mouse|control|control (ssRNA)
RNA: GGGAGUUCUACAGUCCGACGAUCAUCAAAGGAUUUCAACGAGACGUCGCCAUCGUCUGAGUCAUUGAGGACAUUCUGCAGCGCCAACUGACAGCGUUCUAAGAUAUAAUCCAAGGUGCCUGUUGAGCACUCUGCCACACGGUGCAACAGAGGAUUGAGCAUCA
B9: chrX:20248820:20248821:+_ENSMUSG00000001924_ENSMUST00000001989|mus_mus|mus_mus_mus_hu_True|58_88 (ssRNA)
RNA: GGGAGUUCUACAGUCCGACGAUCGGCGAAGUCCGUCACCACAAAGUCAGGCUCUACCAGUGAGGCCACCAAGGAUUUAAAACUAAUCUUCUUAGGUACUUUGACCUGACUGACGAUGCCUCCACGGAUGUAGUCGGAGAAGUUCAACAGAGGAUUGAGCAUCA
B10: chr17:60770872:60770873:+_ENSG00000011028_ENST00000303375|hu_hu|hu_hu_hu_mus_True|48_78 (ssRNA)
RNA: GGGAGUUCUACAGUCCGACGAUCUCUUUAAAAAAAAAAAAAAAAAGACAAACAAUAAUAAUGGCACUCGAGAAUCAAGAACUACAAAGAAAGGGCCGCUUUGAGUUUUUGUUCACAUCGUCCUGCACUGGGACACGGGGACUGCAACAGAGGAUUGAGCAUCA
B11: chr17:60770872:60770873:+_ENSG00000011028_ENST00000303375|hu_hu|hu_hu_hu_mus_True|18_78 (ssRNA)
RNA: GGGAGUUCUACAGUCCGACGAUCUCUUUAAAAAAAAAAAAAAAAAGACAAACAAUAAUAAUGGCACUCGAGAAUCAAGAACUACAAUAGAGGGUCCGCUUUGAGUUUUUGUUCACAACAUUGUCCCCUGGGACACGGGGACUGCAACAGAGGAUUGAGCAUCA
B12: chr2:204281756:204281757:+_ENSG00000138443_ENST00000261017|hu_hu|motif|central (ssRNA)
RNA: GGGAGUUCUACAGUCCGACGAUCCUUUUCCAAGUAAGAACGUGGAGCCCACGGUGGGUCCUCUUCAGCAUAAGGAUCACGGUACUCAACCACAGCAGCUUCCUCCUCUUCGUAAUCUUCUGGAGGAGGAGGAGGUGGGGGAGACAACAGAGGAUUGAGCAUCA
B13: chr4:76721835:76721836:+_ENSG00000138768_ENST00000264904|hu_mus|hu_hu_hu_mus_True|68_78 (ssRNA)
RNA: GGGAGUUCUACAGUCCGACGAUCGUUUGGCUGGGGUUUCUGAGACGCUCUGGAAUAAACUCAUGUUUGCUAAUAAAAUCCUAGUUUCUCUAUGAAAUUCUCUUUGCCAAUCCUCUUCUCUAUUAGUUGCUUUAGUUUCUCUUUCAACAGAGGAUUGAGCAUCA
B14: chr14:62224477:62224478:+_ENSMUSG00000035235_ENSMUST00000039562|mus_hu|FALSE|FALSE (ssRNA)
RNA: GGGAGUUCUACAGUCCGACGAUCUUCAUUGAAAAUGAAAAACCCAUCUGUCACCUGUUCCCAGUAAAAAACUGAUUGUUCUAUGAAAUCGGCUGUUUUAGUCAGAUAGGAACUGAAGUUUGAAAGACAGCCUUUCCAAGUUGCCAACAGAGGAUUGAGCAUCA

The assay deals with T1, UNK ZnF1-3. Briefly: nsRBNS (natural sequence RNA bind-n-seq); RBNS binding buffer (assumed for nsRBNS): 25 mM Tris pH 7.5, 150 mM KCl, 3 mM MgCl2, 0.01% Triton X-100, 500 ug/ml BSA, 20 U/ml SUPERase-In, 4 C; UNK is unkempt and MSI1 is Musashi-1; names of the RNAs are library labels; protein concentration not given here; high values mean tight binding.
In the case of B1, the binding signal came out at 2.73 enrichment R. B2: the binding signal amounted to 2.12 enrichment R. Take B3: the binding signal was 1.32 enrichment R. Regarding B4, the binding signal stood at 0.863 enrichment R. B5 had a binding signal of 1.53 enrichment R. Regarding B6, the binding signal was determined as 0.44 enrichment R. Regarding B7, the binding signal came to 0.279 enrichment R. Molecule B8 displayed a binding signal of 1.07 enrichment R. Molecule B9 came in with a binding signal of 0.887 enrichment R. Under B10 stands 4.71 enrichment R; under B11, 4.19 enrichment R. B12 registered a binding signal of 0.684 enrichment R. Take B13: the binding signal stood at 0.621 enrichment R.

In the case of B14, the binding signal came to 0.96 enrichment R.

For the origin of these results see paper PMC12136788.
